# Assay results published in paper PMC7862700, “An all-to-all approach to the identification of sequence-specific readers for epigenetic DNA modifications on cytosine”.
# Assays:
# Assay in all cases: DAPPL (digital affinity profiling via proximity ligation, sequencing); 10 mM Tris-HCl pH 7.5, 50 mM NaCl, 1 mM DTT, 4% glycerol, room temperature, 30 min; GST-TFs on glutathione beads, 16-mer random dsDNA library, 0.1% formaldehyde crosslink after washing; high values mean tight binding
# FEV = molecular target: T1, FEV (Homo sapiens, UniProt Q99581 1-238); conditions: protein: recombinant; tags: N-terminal GST; dsDNA, one strand shown
# T1 sequence: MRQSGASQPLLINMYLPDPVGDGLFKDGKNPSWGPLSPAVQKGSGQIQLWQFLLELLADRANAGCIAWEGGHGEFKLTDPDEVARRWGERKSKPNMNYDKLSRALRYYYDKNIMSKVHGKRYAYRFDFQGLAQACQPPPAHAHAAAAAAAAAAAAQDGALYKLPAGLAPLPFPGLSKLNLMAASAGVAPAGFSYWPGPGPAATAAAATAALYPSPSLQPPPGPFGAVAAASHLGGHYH
# Method in brief: (§1)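 Yeast served to express human transcription factors as GST fusions, which were then captured on glutathione beads and labelled with DNA barcodes. Pooled with a tag-only sample, they were incubated with 200 nmole of a 16-mer random double-stranded DNA library for 30 min at room temperature in Tris/NaCl/DTT/glycerol buffer, washed, crosslinked with 0.1% formaldehyde, ligated by proximity, amplified by PCR and sequenced. Dividing each hexamer's read frequency for a factor by its frequency for the tag-only sample gives the binding signal.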
# ETV5 = ETV5 (Homo sapiens, UniProt P41161 1-510); conditions: protein: recombinant; tags: N-terminal GST; dsDNA, one strand shown
# Method in brief: as §1
# HSF1 = HSF1 (Homo sapiens, UniProt Q00613 1-529); conditions: protein: recombinant; tags: N-terminal GST; chain copies: 3; dsDNA, one strand shown
# Method in brief: as §1
# SPIC = molecular target: T2, SPIC (Homo sapiens, UniProt Q8N5J4 1-248); conditions: protein: recombinant; tags: N-terminal GST; dsDNA, one strand shown
# T2 sequence: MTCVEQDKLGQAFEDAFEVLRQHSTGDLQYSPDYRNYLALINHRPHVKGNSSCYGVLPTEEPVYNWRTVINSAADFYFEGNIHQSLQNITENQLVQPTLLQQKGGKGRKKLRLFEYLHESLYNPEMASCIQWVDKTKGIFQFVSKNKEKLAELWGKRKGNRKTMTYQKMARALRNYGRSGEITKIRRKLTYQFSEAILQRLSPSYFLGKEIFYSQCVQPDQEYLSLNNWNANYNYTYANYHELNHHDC
# Method in brief: as §1
# ELF4 = ELF4 (Homo sapiens, UniProt Q99607 1-663); conditions: protein: recombinant; tags: N-terminal GST; dsDNA, one strand shown
# Method in brief: as §1
# ELK4 = molecular target: T3, ELK4 (Homo sapiens, UniProt P28324-2 1-405); conditions: protein: recombinant; tags: N-terminal GST; dsDNA, one strand shown
# T3 sequence: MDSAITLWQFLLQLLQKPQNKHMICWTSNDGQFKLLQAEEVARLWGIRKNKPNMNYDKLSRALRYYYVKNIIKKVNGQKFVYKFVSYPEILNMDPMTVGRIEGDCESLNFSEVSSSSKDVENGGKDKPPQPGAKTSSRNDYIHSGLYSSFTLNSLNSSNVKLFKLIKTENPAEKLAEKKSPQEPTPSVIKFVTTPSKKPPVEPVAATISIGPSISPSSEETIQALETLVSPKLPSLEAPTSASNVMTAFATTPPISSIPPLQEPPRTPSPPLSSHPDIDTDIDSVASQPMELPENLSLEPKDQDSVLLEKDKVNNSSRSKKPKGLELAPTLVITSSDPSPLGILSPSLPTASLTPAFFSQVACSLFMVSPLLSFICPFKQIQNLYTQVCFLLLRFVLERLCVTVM
# Method in brief: as §1
# ETV2 = molecular target: T4, ETV2 (Homo sapiens, UniProt O00321 1-342); conditions: protein: recombinant; tags: N-terminal GST; dsDNA, one strand shown
# T4 sequence: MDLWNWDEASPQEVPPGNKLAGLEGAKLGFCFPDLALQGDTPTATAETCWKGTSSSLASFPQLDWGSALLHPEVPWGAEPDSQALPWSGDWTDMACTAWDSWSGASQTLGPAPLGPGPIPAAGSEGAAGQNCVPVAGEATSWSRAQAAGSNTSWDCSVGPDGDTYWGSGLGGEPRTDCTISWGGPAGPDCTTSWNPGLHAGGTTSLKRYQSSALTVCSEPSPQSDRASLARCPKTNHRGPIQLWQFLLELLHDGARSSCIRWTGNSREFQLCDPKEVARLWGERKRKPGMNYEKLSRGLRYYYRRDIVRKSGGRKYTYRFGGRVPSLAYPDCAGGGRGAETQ
# Method in brief: as §1
# ELF3 = molecular target: T5, ELF3 (Homo sapiens, UniProt P78545 1-371); conditions: protein: recombinant; tags: N-terminal GST; dsDNA, one strand shown
# T5 sequence: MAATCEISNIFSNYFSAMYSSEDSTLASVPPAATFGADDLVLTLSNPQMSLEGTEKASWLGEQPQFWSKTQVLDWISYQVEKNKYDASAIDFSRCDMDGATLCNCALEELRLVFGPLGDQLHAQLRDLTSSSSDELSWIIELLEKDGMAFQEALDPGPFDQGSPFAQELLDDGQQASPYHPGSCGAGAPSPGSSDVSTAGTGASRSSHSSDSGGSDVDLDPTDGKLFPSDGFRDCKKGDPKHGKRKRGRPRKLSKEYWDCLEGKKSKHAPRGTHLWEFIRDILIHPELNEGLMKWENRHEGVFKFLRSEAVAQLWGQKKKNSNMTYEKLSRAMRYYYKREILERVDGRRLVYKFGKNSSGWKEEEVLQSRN
# Method in brief: as §1
# CRX = CRX (Homo sapiens, UniProt O43186 1-299); conditions: protein: recombinant; tags: N-terminal GST; dsDNA, one strand shown
# Method in brief: as §1
# ETV1 = ETV1 (Homo sapiens, UniProt P50549 1-477); conditions: protein: recombinant; tags: N-terminal GST; dsDNA, one strand shown
# Method in brief: as §1
# ERF = molecular target: T6, ERF (Homo sapiens, UniProt P50548 1-548); conditions: protein: recombinant; tags: N-terminal GST; dsDNA, one strand shown
# T6 sequence: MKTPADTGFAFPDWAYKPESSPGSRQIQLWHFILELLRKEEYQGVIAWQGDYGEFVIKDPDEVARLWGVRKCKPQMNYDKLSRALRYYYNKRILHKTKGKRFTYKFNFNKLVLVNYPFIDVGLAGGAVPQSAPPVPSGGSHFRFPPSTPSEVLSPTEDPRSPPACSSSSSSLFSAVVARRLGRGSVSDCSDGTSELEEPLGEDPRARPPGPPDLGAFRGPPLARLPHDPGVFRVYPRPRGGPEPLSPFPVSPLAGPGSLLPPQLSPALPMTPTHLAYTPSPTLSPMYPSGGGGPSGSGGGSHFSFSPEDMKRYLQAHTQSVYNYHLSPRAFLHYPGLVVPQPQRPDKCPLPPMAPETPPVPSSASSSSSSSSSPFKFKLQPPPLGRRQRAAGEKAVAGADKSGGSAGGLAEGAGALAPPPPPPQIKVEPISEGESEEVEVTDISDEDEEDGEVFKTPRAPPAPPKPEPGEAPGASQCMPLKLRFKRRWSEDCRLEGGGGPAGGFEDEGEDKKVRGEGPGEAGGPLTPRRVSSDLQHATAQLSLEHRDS
# Method in brief: as §1
# ETV3L = molecular target: T7, ETV3L (Homo sapiens, UniProt Q6ZN32 1-361); conditions: protein: recombinant; tags: N-terminal GST; dsDNA, one strand shown
# T7 sequence: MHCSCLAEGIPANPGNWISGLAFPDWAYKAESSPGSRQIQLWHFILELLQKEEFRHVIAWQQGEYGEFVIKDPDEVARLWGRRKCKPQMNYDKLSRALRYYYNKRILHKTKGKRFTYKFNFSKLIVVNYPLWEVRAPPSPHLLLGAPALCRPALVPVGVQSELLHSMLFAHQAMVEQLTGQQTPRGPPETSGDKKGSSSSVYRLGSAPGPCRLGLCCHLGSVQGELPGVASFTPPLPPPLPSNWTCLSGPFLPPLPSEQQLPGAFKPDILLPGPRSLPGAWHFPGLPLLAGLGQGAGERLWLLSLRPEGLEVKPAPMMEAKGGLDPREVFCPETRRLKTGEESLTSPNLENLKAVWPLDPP
# Method in brief: as §1
# ETS2 = molecular target: T8, ETS2 (Homo sapiens, UniProt P15036 1-469); conditions: protein: recombinant; tags: N-terminal GST; dsDNA, one strand shown
# T8 sequence: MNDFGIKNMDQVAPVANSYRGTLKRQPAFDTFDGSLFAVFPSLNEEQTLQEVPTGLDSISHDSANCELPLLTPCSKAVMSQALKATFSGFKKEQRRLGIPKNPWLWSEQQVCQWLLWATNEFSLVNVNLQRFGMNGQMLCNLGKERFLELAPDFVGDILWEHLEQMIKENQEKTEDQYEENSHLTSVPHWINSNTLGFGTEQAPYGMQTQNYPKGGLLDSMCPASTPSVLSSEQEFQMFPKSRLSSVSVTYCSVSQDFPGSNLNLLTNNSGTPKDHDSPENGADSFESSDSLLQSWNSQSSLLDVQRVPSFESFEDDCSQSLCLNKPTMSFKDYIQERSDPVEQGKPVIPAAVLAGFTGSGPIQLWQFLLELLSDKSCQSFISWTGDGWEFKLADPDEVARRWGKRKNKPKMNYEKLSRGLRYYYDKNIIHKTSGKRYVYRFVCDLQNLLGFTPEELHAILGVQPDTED
# Method in brief: as §1
# SPDEF = molecular target: T9, SPDEF (Homo sapiens, UniProt O95238 1-335); conditions: protein: recombinant; tags: N-terminal GST; dsDNA, one strand shown
# T9 sequence: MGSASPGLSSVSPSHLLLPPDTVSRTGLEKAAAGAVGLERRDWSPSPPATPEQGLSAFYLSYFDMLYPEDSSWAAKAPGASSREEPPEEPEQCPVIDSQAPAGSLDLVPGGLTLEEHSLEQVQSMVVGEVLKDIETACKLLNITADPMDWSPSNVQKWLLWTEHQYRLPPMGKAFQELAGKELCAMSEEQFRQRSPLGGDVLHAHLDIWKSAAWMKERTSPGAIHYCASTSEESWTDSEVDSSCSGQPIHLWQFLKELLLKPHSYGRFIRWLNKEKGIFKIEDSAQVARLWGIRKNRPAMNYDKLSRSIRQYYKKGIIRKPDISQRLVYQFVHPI
# Method in brief: as §1
# ETV7 = molecular target: T10, ETV7 (Homo sapiens, UniProt Q9Y603 1-341); conditions: protein: recombinant; tags: N-terminal GST; dsDNA, one strand shown
# T10 sequence: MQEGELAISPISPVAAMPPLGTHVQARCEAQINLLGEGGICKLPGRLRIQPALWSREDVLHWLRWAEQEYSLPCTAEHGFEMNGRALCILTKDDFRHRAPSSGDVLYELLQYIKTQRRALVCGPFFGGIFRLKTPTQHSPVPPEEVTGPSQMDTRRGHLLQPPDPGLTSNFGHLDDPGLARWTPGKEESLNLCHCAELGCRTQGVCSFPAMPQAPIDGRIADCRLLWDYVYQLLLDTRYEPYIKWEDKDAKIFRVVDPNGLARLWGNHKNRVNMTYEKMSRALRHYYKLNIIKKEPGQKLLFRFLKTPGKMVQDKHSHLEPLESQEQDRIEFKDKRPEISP
# Method in brief: as §1
# ELF5 = molecular target: T11, ELF5 (Homo sapiens, UniProt Q9UKW6-2 1-255); conditions: protein: recombinant; tags: N-terminal GST; dsDNA, one strand shown
# T11 sequence: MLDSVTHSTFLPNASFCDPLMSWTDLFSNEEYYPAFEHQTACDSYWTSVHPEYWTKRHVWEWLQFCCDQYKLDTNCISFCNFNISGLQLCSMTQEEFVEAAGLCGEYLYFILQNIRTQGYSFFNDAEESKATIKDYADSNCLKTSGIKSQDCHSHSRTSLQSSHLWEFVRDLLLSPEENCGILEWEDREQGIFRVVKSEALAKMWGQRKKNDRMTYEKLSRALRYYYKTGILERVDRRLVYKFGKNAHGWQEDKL
# Method in brief: as §1
# ETV3 = molecular target: T12, ETV3 (Homo sapiens, UniProt P41162-2 1-143); conditions: protein: recombinant; tags: N-terminal GST; dsDNA, one strand shown
# T12 sequence: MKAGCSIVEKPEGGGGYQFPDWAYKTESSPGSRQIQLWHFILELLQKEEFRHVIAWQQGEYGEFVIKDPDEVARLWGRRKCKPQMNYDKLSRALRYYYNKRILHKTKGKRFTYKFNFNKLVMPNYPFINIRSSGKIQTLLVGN
# Method in brief: as §1
# ETV6 = ETV6 (Homo sapiens, UniProt P41212 1-452); conditions: protein: recombinant; tags: N-terminal GST; dsDNA, one strand shown
# Method in brief: as §1
# ETV5, sequence (P41161 whole entry): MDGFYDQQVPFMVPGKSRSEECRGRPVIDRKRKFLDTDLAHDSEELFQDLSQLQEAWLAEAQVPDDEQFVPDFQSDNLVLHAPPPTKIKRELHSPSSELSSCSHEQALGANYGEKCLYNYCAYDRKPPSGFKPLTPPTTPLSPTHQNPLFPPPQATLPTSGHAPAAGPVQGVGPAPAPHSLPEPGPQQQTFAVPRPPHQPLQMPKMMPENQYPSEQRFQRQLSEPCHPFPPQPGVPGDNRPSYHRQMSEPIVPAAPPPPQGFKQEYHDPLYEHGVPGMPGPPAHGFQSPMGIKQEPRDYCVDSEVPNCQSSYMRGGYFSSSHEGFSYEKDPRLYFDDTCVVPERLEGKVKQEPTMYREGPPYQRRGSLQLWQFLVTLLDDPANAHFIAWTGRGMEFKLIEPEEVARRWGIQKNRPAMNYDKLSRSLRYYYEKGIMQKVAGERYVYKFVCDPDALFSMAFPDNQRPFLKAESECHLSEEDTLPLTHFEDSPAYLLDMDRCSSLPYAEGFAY
# HSF1, sequence (Q00613 whole entry): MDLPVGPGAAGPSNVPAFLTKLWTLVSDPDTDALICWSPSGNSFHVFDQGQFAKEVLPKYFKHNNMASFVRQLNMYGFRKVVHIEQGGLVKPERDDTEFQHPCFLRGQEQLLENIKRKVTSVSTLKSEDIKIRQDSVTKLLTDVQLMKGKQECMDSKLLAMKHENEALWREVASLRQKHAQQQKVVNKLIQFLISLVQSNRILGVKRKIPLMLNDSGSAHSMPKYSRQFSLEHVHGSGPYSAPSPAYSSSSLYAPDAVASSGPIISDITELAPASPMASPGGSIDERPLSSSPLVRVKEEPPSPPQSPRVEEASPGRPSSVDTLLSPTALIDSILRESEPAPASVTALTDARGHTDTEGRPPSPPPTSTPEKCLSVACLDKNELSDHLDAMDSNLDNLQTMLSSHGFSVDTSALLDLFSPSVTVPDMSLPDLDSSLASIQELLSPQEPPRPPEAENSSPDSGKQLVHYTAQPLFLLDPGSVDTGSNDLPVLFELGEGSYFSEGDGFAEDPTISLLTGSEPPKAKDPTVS
# ELF4, sequence (Q99607 whole entry): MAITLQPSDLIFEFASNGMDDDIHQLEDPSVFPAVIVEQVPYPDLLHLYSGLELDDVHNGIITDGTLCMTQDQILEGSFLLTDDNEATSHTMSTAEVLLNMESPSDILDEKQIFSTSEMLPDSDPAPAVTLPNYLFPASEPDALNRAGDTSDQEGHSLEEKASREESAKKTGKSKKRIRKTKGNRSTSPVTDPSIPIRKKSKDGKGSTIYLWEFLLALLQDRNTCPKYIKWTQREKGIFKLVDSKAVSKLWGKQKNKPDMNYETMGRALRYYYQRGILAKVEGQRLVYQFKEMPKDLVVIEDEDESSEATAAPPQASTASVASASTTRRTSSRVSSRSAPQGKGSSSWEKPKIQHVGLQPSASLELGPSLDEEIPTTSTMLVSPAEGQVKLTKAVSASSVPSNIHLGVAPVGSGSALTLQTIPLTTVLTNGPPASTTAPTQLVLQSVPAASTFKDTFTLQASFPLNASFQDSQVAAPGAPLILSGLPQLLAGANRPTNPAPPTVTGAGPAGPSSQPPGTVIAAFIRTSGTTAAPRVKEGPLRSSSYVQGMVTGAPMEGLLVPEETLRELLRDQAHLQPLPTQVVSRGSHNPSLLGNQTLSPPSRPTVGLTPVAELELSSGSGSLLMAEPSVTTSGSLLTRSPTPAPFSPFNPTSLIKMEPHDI
# ETV6, sequence (P41212 whole entry): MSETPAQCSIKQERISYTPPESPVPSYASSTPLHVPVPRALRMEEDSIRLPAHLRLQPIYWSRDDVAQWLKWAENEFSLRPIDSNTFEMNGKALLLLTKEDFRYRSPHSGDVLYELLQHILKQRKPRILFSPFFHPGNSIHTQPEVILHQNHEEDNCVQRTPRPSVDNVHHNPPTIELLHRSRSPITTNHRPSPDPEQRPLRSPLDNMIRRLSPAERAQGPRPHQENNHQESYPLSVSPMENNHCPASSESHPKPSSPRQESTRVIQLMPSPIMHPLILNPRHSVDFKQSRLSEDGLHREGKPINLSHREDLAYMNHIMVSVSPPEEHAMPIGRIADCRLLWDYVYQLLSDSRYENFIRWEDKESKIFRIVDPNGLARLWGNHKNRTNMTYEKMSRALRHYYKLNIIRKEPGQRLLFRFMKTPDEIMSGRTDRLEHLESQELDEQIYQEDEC
# CRX, sequence (O43186 whole entry): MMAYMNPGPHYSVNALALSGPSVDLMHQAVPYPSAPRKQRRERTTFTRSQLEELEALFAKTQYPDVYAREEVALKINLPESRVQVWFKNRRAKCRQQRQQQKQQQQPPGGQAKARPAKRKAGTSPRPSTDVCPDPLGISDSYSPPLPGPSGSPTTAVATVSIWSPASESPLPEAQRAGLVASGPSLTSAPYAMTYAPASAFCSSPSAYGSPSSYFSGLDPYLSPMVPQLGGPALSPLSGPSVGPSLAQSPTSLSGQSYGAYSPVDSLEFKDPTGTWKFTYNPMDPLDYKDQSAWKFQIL
# ETV1, sequence (P50549 whole entry): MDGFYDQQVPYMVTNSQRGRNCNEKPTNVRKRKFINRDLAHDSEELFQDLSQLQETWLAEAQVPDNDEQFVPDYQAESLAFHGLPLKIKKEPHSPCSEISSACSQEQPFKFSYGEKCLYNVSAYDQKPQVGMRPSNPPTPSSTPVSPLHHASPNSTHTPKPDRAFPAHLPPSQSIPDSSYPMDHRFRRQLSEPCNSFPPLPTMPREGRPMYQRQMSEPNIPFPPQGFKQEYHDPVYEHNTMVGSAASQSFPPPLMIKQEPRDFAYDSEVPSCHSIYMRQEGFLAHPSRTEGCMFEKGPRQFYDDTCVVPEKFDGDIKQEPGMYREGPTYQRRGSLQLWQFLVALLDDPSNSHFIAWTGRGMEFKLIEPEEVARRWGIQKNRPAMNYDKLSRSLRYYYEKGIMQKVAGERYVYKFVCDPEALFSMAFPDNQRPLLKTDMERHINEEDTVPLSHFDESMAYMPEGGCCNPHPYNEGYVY
sequence,measurement,setting,value
TTAATG,binding signal,FEV,"1.12 fold enrichment (6-mer frequency, TF over GST control)"
same,binding signal,ETV5,"1.27 fold enrichment (6-mer frequency, TF over GST control)"
same,binding signal,HSF1,"1.89 fold enrichment (6-mer frequency, TF over GST control)"
same,binding signal,SPIC,"1.24 fold enrichment (6-mer frequency, TF over GST control)"
same,binding signal,ELF4,"1.26 fold enrichment (6-mer frequency, TF over GST control)"
same,binding signal,ELK4,"1.21 fold enrichment (6-mer frequency, TF over GST control)"
same,binding signal,ETV2,"1.31 fold enrichment (6-mer frequency, TF over GST control)"
same,binding signal,ELF3,"1.21 fold enrichment (6-mer frequency, TF over GST control)"
same,binding signal,CRX,"2.75 fold enrichment (6-mer frequency, TF over GST control)"
same,binding signal,ETV1,"1.29 fold enrichment (6-mer frequency, TF over GST control)"
same,binding signal,ERF,"1.05 fold enrichment (6-mer frequency, TF over GST control)"
same,binding signal,ETV3L,"1.19 fold enrichment (6-mer frequency, TF over GST control)"
same,binding signal,ETS2,"1.2 fold enrichment (6-mer frequency, TF over GST control)"
same,binding signal,SPDEF,"1.19 fold enrichment (6-mer frequency, TF over GST control)"
same,binding signal,ETV7,"1.26 fold enrichment (6-mer frequency, TF over GST control)"
same,binding signal,ELF5,"1.19 fold enrichment (6-mer frequency, TF over GST control)"
same,binding signal,ETV3,"1.21 fold enrichment (6-mer frequency, TF over GST control)"
same,binding signal,ETV6,"1.19 fold enrichment (6-mer frequency, TF over GST control)"
